Measurements: PubChem BioAssay (NCATS)
Results filed as inconclusive are left out. Entries that show only a call come without a potency. Calls of active or inactive are those of the source. Unless noted, calls come from the whole dose curve; as a rule, active = well fitted curve in the direction sought with a large enough effect; inconclusive = small, poorly fitted or top-dose-only effect, or another doubt; inactive = no such curve, though single readings can be large; an effect the other way counts as inactive or inconclusive.

Key:
[1] = NFAT Signaling Pathway (AID 444; active = well fitted curve in either direction with a large enough effect, not every such curve was filed as active;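 note: carbachol stimulus at about its EC50 of 1 µM final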); conditions: Jurkat NFAT-bla M1, carbachol, beta-lactamase ratio, 5 h; at 17.2 µM (top of the series) unless noted
How it was run: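 Jurkat cells carrying an NFAT-driven β-lactamase reporter and co-transfected muscarinic M1 receptor were treated with compound plus carbachol (1 uM final, an EC50 level) for 5 h at 37 °C. CCF4 loading followed for 1 h at RT; 460/530 nm ratio gave %activity.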

[2] = qHTS Assay for Identification of Small Molecule Agonists for Hypoxia Response Element Signaling Pathway (AID 914; active = well fitted activation curve with a large enough effect in the signal ratio, with a control signal flat, not every such curve was filed as active; the % refers to the signal ratio; note: potency is the fitted concentration of half-maximal effect); conditions: ME-180 HRE-bla reporter, beta-lactamase ratio, CoCl2, 17 h; activation: active compounds read high
How it was run: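 qHTS titration; ME-180 HRE-bla cells; EC50 CoCl2 co-treatment, 17 h at 37 degrees Celsius; CCF4 dye, ex 405nm, em 460nm and 530nm; %Activity from ratio; AC50.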

[3] = molecular target: Cytochrome P450 2C19 (Homo sapiens) (UniProt P33261); experiment: qHTS Assay for Inhibitors and Substrates of Cytochrome P450 2C19 (AID 899); note: nearly all actives have a fitted effect of over 60% in size; note: potency is the fitted concentration of half-maximal effect
Sequence of Cytochrome P450 2C19 (Homo sapiens) (P33261 whole entry, looked up): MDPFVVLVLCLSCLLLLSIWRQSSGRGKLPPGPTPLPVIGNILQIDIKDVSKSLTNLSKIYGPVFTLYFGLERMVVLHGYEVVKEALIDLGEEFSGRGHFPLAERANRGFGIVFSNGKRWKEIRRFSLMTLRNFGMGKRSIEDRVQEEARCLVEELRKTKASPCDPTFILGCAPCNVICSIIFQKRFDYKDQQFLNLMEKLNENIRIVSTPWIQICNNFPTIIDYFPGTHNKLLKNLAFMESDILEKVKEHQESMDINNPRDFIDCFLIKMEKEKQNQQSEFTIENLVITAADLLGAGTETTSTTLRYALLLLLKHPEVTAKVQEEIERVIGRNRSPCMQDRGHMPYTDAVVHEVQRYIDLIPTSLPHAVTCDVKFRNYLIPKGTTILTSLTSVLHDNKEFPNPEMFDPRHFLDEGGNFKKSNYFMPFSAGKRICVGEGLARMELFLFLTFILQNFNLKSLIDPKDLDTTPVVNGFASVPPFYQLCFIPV
How it was run: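 Human CYP2C19 (5nM) with Luciferin-H EGE at 10uM (its KM) in 50mM KPO4 was preincubated with compound for 10 min at 37C. NADPH regeneration started a 60 min 37C reaction. Luciferin was read by luminescence, normalized to 57uM ketoconazole.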

[4] = molecular target: Guanine nucleotide-binding protein G(i) subunit alpha-1 (Homo sapiens) (UniProt P63096); experiment: qHTS Assay for Inhibitors of RGS12 GoLoco Motif Activity (Green Fluorophore) (AID 879);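 note: negative values mean loss of peptide binding seen as reduced polarization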
Sequence of Guanine nucleotide-binding protein G(i) subunit alpha-1 (Homo sapiens) (P63096 whole entry, looked up): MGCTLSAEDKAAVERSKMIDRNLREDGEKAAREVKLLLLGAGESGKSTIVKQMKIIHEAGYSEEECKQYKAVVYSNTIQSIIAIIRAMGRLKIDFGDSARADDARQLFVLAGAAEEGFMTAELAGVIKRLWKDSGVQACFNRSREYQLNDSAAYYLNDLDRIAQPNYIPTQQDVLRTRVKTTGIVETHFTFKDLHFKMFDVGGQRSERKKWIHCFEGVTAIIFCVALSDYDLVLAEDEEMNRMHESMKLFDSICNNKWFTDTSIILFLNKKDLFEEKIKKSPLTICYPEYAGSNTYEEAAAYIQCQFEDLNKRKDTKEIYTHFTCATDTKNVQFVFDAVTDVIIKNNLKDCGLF
How it was run: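 Fluorescence polarization assay: 50 nM Gαi1 with 10 nM FITC-labeled RGS12 GoLoco peptide in 10 mM Tris pH 7.5, 150 mM NaCl, 0.1 mM GDP, 0.05% NP40, 10 min at room temperature with compound.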

[5] = qHTS Assay for Identification of Small Molecule Agonists for Thrombopoietin (TPO) Signaling Pathway (AID 917)
How it was run: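 Reporter: GpIIb promoter–luciferase in murine Ba/F3 expressing human TPO receptor. Pre-starved of IL-3 overnight; compounds with 26 pM TPO, 24 hrs, 37 C/5% CO2; luminescence read.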

[6] = molecular target: Muscarinic acetylcholine receptor M1 (Rattus norvegicus) (UniProt P08482); experiment: qHTS Assay for Antagonists of Acetylcholine Muscarinic M1 Receptor: Kinetic Measurement of Intracellular Calcium Response (AID 943);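 note: Fluo-4 calcium signal as peak divided by basal fluorescence over 4 min; nearly all actives have a fitted effect of over 75% in size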
Sequence of Muscarinic acetylcholine receptor M1 (Rattus norvegicus) (P08482 whole entry, looked up): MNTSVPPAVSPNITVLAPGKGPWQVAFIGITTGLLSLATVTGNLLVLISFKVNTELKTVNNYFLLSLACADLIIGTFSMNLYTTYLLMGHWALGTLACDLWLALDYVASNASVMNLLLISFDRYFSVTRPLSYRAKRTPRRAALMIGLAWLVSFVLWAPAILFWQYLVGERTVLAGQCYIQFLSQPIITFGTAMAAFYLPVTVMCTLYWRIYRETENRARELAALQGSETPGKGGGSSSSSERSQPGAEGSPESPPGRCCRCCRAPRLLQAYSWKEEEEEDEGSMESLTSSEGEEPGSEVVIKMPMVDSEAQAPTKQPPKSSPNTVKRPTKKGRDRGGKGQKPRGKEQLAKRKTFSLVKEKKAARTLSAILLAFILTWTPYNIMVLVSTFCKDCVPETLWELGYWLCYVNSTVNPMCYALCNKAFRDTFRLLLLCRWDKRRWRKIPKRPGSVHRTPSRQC
How it was run: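 Rat M1-CHO cells, 2000/well, overnight → Fluo-4 no-wash dye with probenecid, 1 h 37C → compound 10 min, room temp → basal read 6 s → carbachol EC80 (100 nM) → 4 min kinetic read; peak/basal.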

[7] = molecular target: Muscarinic acetylcholine receptor M1 (Rattus norvegicus) (UniProt P08482); experiment: qHTS Assay for Antagonists of Acetylcholine Muscarinic M1 Receptor: Measurement of IP-One Response (AID 944); note: nearly all actives have a fitted effect of over 75% in size
How it was run: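 M1-CHO (rat), 2000 cells/well, overnight recovery; cpd 10 min; carbachol EC80 (200 nM), 30 min, HEPES buffer + 50 mM LiCl pH 7.4; IP-One HTRF, Ex 337, Em 620/665 nm.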

[8] = molecular target: Pyruvate kinase (Leishmania mexicana) (UniProt Q27686); experiment: qHTS Validation Assay for Inhibitors of Leishmania Mexicana Pyruvate Kinase (AID 945)
Sequence of Pyruvate kinase (Leishmania mexicana) (Q27686 2-499 E452W): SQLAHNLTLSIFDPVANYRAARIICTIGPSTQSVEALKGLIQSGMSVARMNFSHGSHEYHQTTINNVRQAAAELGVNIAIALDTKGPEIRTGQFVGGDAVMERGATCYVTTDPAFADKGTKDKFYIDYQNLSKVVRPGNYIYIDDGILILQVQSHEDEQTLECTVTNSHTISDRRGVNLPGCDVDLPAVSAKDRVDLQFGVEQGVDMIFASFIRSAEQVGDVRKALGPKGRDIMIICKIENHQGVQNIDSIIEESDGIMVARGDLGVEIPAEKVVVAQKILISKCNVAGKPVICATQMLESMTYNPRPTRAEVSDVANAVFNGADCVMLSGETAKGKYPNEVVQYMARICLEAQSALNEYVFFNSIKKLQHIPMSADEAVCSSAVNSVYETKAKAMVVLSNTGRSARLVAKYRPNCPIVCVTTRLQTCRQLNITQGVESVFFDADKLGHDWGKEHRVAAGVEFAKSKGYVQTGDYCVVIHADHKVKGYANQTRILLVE
How it was run: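 Read-out: luminescence from PKLight stop/detection reagent, data normalized to DMSO. Reaction: 0.2 nM E451W LmPYK, 0.5 mM PEP, 0.1 mM ADP, pH 7.2, 1 h room temperature.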

[9] = molecular target: Pyruvate kinase PKM (Homo sapiens) (UniProt P14618); experiment: qHTS Assay for Activators of Human Muscle Pyruvate Kinase (AID 954; active = well fitted curve in the direction sought with a large enough effect, not every such curve was filed as active)
Sequence of Pyruvate kinase PKM (Homo sapiens) (P14618 whole entry, looked up): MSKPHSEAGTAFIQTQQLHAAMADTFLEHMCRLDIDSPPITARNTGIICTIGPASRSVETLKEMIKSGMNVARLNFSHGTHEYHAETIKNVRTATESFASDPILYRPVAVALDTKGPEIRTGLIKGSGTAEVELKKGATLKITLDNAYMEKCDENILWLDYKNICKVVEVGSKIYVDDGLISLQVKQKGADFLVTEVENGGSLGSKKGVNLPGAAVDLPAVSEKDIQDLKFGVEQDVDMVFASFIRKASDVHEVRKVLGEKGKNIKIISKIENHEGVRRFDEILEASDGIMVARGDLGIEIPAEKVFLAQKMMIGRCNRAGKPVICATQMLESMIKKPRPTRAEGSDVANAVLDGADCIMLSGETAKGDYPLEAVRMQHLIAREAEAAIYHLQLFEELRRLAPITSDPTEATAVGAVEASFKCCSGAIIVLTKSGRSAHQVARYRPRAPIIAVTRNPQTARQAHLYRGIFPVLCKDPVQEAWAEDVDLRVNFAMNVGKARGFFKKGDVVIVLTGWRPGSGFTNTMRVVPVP
How it was run: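 Human PKM2 activity is measured as ATP generation, detected by luciferase-coupled luminescence. The enzyme (0.1 nM) acts on 0.5 mM PEP and 0.1 mM ADP for 1 h at ambient temperature; data are normalized to uninhibited and full-inhibition wells.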

[10] = molecular target: Alpha-galactosidase A (Homo sapiens) (UniProt P06280); experiment: Counterscreen for Glucocerebrosidase Inhibitors: qHTS Assay for Human alpha-Galactosidase at pH 4.5 (AID 992)
Sequence of Alpha-galactosidase A (Homo sapiens) (P06280 whole entry, looked up): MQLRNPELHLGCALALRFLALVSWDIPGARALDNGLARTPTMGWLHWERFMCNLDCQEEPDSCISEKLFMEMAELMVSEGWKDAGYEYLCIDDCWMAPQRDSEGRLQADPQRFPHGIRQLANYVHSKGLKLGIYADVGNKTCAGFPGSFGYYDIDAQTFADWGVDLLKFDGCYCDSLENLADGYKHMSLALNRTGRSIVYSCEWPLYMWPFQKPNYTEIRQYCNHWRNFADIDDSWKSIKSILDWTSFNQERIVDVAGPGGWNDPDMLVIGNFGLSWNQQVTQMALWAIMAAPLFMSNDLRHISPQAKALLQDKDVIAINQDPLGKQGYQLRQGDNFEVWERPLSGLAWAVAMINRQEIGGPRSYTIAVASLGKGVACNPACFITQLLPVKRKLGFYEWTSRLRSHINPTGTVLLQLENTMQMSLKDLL
How it was run: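 Quantitative HTS: compounds tested from 0.7 nM up to 77 uM against 2 nM enzyme with 80 uM 4-MU alpha-D-galactopyranoside. The 20 min room-temperature reaction is stopped with 1M NaOH/1M glycine, pH 10.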

[11] = molecular target: alpha-glucosidase (Oryza sativa, rice) (UniProt Q653V4); experiment: Counterscreen for Glucocerebrosidase Inhibitors: qHTS Assay for Rice alpha-Glucosidase at pH 5.0 (AID 997)
How it was run: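 Rice alpha-glucosidase (4 nM final) with 400 uM 4-methylumbelliferyl-alpha-D-glucopyranoside in citrate buffer pH 5.0, 20 min at room temperature, stopped at pH 10; fluorescence 365/440 nm, compounds 0.7 nM–77 uM, AC50 from Hill fits.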

[12] = molecular target: DNA dC->dU-editing enzyme APOBEC-3G (Homo sapiens) (UniProt Q9HC16); experiment: qHTS for inhibitors of Vif-A3G interactions: Validation (AID 588379)
Sequence of DNA dC->dU-editing enzyme APOBEC-3G (Homo sapiens) (Q9HC16 whole entry, looked up): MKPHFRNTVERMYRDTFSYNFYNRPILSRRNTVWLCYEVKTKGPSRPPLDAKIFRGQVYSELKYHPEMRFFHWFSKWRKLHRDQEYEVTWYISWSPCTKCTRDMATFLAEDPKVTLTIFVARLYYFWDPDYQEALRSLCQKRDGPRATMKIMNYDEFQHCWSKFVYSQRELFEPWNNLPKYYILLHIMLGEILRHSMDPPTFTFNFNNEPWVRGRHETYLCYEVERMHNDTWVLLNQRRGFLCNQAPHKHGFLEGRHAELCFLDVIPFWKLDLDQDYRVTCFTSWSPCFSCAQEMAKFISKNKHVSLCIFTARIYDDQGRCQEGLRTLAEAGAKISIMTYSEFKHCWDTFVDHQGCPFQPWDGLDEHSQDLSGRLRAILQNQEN
How it was run: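 HeLa cells stably expressing Vif and A3G-eYFP, 700 cells/well, incubated overnight at 37 deg C, then exposed to compound overnight at 37 deg C. Inhibition of Vif-mediated degradation read as increased yellow fluorescence (Ex 488/Em 500-530) by laser-scanning cytometry.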

[13] = Cytotoxicity counterscreen for NFkB agonists and antagonists (AID 624476);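 note: cells exposed to compound for 48 hours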
[14] = qHTS Assay for Identification of Small Molecule Agonists for NFkB Signaling Pathway. (AID 624478);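 note: compounds tested together with TNF alpha at its EC50 of 10 pM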
How it was run: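 ME-180 cervical carcinoma, stable NFkB-RE beta-lactamase reporter; 1000 cells/well, overnight attachment; cpd + TNF alpha 10 pM final, 5 h 37 C; LiveBLAzer 2 h RT; FRET 460/530 nm, ex 405 nm.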

[15] = qHTS Assay for Identification of Small Molecule Antagonists for NFkB Signaling Pathway. (AID 624479; calls by dose curve;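 note: pathway stimulated with TNF alpha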)
[16] = molecular target: Tyrosyl-DNA phosphodiesterase 1 (Homo sapiens) (UniProt Q9NUW8); experiment: Confirmation Assay for Inhibitors of Tyrosyl-DNA Phosphodiesterase (TDP1) (AID 489007); conditions: recombinant human TDP1 enzymatic activity, dose-response; note: potency is the fitted concentration of half-maximal effect; nearly all actives have a fitted effect of over 40% in size
Sequence of Tyrosyl-DNA phosphodiesterase 1 (Homo sapiens) (Q9NUW8 whole entry, looked up): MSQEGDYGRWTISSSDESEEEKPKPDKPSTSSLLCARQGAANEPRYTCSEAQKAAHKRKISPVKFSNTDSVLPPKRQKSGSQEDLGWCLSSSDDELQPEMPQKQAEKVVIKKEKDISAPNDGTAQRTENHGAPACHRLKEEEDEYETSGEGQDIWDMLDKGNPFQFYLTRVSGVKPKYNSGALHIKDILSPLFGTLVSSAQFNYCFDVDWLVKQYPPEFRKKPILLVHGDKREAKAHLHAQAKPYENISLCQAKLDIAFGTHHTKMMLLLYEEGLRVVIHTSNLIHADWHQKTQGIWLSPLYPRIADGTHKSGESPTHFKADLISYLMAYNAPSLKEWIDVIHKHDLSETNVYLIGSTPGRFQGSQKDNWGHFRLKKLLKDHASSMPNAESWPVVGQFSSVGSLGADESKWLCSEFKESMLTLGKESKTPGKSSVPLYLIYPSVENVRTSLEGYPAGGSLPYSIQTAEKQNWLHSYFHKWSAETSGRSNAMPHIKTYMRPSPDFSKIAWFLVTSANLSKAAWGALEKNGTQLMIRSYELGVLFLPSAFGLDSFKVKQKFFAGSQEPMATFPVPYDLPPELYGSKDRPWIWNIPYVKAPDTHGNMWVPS
How it was run: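 Tdp1 1 nM + cpd, 15 min RT; add biotin/phosphotyrosine-FITC oligo 15 nM, 5 min RT; add AS donor/acceptor beads 10 ug/ml, 10 min RT; read AlphaScreen. No-enzyme wells = max signal.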

CCOC(=O)Oc1c(OC)cc(C(=O)O[C@H]2C[C@H]3CN4CCc5c([nH]c6cc(OC)ccc56)[C@@H]4C[C@H]3[C@@H](C(=O)OC)[C@@H]2OC)cc1OC
activity change, negative = inhibition [1]: -2.78% (inactive)

C[C@@H]1[C@H]2CC[C@@H]3[C@@H]4CC=C5C[C@@H](N(C)C)CC[C@]5(C)[C@@H]4CC[C@@]32CN1C
activation [2]: 23.8% (inactive)

CS(=O)(=O)Nc1cccc(-c2nc(Nc3ccc(F)cc3)c3ccccc3n2)c1
Potency [3]: 7.94 µM (active)

CN1CCC[C@@H](CC2c3ccccc3Sc3ccccc32)C1
activity change, negative = inhibition [1]: -49.6% (active)

CC(=O)N[C@H](CS)C(=O)O
Potency [3]: inactive

CC(=O)/C(C)=N\O
outcome [4]: inactive
outcome [5]: inactive
outcome [6]: inactive
outcome [7]: inactive
outcome [8]: inactive
outcome [9]: inactive
outcome [10]: inactive
outcome [11]: inactive
outcome [12]: inactive

C[C@H](NCCC(c1ccccc1)c1ccccc1)c1ccccc1
Potency [3]: 5.01 µM (active)

COc1ccc2c(c1)N(C[C@@H](C)CN(C)C)c1ccccc1S2
activation [2]: -28.7% (inactive)

C[C@@H](Cc1cccc(C(F)(F)F)c1)NCCOC(=O)c1ccccc1
activity change, negative = inhibition [1]: -24.1% (inactive)

CN1[C@H](CC(=O)c2ccccc2)CCC[C@H]1C[C@@H](O)c1ccccc1
Potency [3]: inactive
outcome [12]: inactive

CC/C=C\C[C@H]1C(=O)CC[C@@H]1CC(=O)O
Potency [3]: inactive
outcome [12]: inactive

Cc1onc(-c2c(F)cccc2Cl)c1C(=O)N[C@H]1C(=O)N2[C@H]1SC(C)(C)[C@H]2C(=O)O
activity change, negative = inhibition [1]: -12.5% (inactive)

Nc1ncnc2c1ncn2[C@@H]1O[C@H](COP(=O)(O)O)[C@@H](O)[C@@H]1O
Potency [3]: inactive

NCCC(=O)N[C@@H](Cc1cnc[nH]1)C(=O)O
Potency [3]: inactive
outcome [12]: inactive

Nc1ncn([C@H]2O[C@@H](CO)[C@@H](O)[C@@H]2O)c(=O)n1
activity change, negative = inhibition [1]: -16.5% (inactive)

COc1ccc(-c2cc(=O)c3c(O)cc(O)cc3o2)cc1
outcome [12]: inactive

C[C@@](N)(C(=O)O)c1cccc(CC(=O)O)c1
outcome [12]: inactive

Cc1ccnc(N)c1
outcome [12]: inactive

C=C(C)[C@H]1CC[C@]2(C(=O)O)CC[C@]3(C)[C@@H](CC[C@H]4[C@@]5(C)CC[C@@H](O)C(C)(C)[C@@H]5CC[C@@]43C)[C@H]12
activity change, negative = inhibition [1]: -3.55% (inactive)

CCO[C@H]1O[C@@H]([C@H](COCc2ccccc2)OCc2ccccc2)[C@@H](OCc2ccccc2)[C@H]1O
activity change, negative = inhibition [1]: -29.7% (inactive)

O=c1cc(-c2cccc(O)c2)oc2cc(O)ccc12
Potency [3]: inactive
outcome [12]: inactive

C=C(C)[C@H]1CC[C@]2(CO)CC[C@]3(C)[C@@H](CC[C@H]4[C@@]5(C)CC[C@@H](O)C(C)(C)[C@@H]5CC[C@@]43C)[C@H]12
activity change, negative = inhibition [1]: -4.45% (inactive)
Potency [2]: 1.26 µM (active)

CC=C(/C(=C/C)c1ccc(O)cc1)c1ccc(O)cc1
Potency [3]: 3.16 µM (active)

FC(F)(F)c1ccccc1-c1ccc2ncnc(NC3CCNCC3)c2c1
activity change, negative = inhibition [1]: 2.61% [at 7.69 µM] (inactive)
Potency [3]: 3.98 µM (active)
activation [2]: -6.93% (inactive)

C[C@@H](CN1c2ccccc2Sc2ccccc21)N(C)C
outcome [4]: inactive
outcome [5]: inactive
outcome [8]: inactive
outcome [9]: inactive
outcome [10]: inactive
outcome [11]: inactive

Cc1cc2ccc(=O)oc2cc1OC[C@@H](O)C(C)(C)O
Potency [3]: inactive
outcome [12]: inactive

O=C1C=CC(=O)c2c1ccc1c2ccc2ccccc21
activity change, negative = inhibition [1]: -25.7% (active)

CCC(C)(C)C(=O)O[C@@H]1C[C@H](C)C=C2C=C[C@H](C)[C@@H](CC[C@H]3C[C@@H](O)CC(=O)O3)[C@H]21
activity change, negative = inhibition [1]: 7.6% (inactive)
outcome [13]: inactive
outcome [14]: inactive
outcome [15]: inactive

O=C(O)[C@@H]1[C@@H]2C[C@H]3c4[nH]c5ccccc5c4CCN3C[C@@H]2CC[C@@H]1O
activity change, negative = inhibition [1]: -27% (inactive)
Potency [3]: inactive

CC(C)(C)NC(=O)[C@@H]1C[C@H]2CCCC[C@@H]2CN1C[C@H](O)[C@H](Cc1ccccc1)NC(=O)[C@@H](CC(N)=O)NC(=O)c1ccc2ccccc2n1
activity change, negative = inhibition [1]: -14.7% (inactive)

C/C(=C\CNc1ncnc2nc[nH]c12)CO
Potency [3]: inactive
outcome [12]: inactive

COC(=O)[C@@H]1[C@@H]2C[C@H]3c4[nH]c5cc(OC)ccc5c4CCN3C[C@@H]2C[C@H](OC(=O)/C=C\c2cc(OC)c(OC)c(OC)c2)[C@H]1OC
activity change, negative = inhibition [1]: 0.402% (inactive)

COc1cccc(-c2nc(NCCc3c[nH]c4ccc(OC)cc34)c3ccccc3n2)c1
Potency [3]: 1.58 µM (active)

Nc1ncnc2c1nc(Br)n2[C@H]1O[C@H]2COP(=O)(O)O[C@H]2[C@@H]1O
outcome [12]: inactive

Cc1cc(O)c(C=O)c2c1C(=O)Oc1c(C)c(O)c3c(c1O2)C(O)OC3=O (stereo unspecified)
Potency [16]: 5.62 µM (active)

C[C@]1(c2ccccc2)OC(C(=O)O)=CC1=O
outcome [12]: inactive

COc1cc2ccc(=O)oc2c(O)c1O
outcome [12]: inactive

CC1=C(CCC(=O)O)c2cc3nc(cc4[nH]c(cc5[nH]c(cc1n2)c(C)c5C(C)O)c(C)c4C(C)O)C(C)=C3CCC(=O)O (stereo unspecified)
Potency [16]: 6.31 µM (active)

COc1c(O)cc(O)cc1O
Potency [16]: 8.91 µM (active)

Cc1cc(O)c(C=O)c2c1C(=O)Oc1c(COC(=O)/C=C/C(=O)O)c(O)c(C(=O)O)c(C)c1O2
Potency [16]: 3.16 µM (active)
